# In all, about 53,000 compounds went through this assay and about 900 (1.7%) showed an effect of 50% or more. Only a selection was taken, and strong results are over-represented in it overall.
# Tested on: Mycobacterium tuberculosis
# Assay: Cornell - Phenotypic assay to identify agents that inhibit growth of Mycobacterium tuberculosis
# Format: functional
# Parameters: scale not given: direction of the effect not stated beside the values
# Settings: 10 mM as filed; unlikely as a test dose
row,Structure (SMILES),Percent Effect [%]
1,CC(C)CCc1n[nH]c(C(=O)O)c1I,42.63
2,Cc1cnn(CC2CN(CCc3ccccn3)CCO2)c1 (centres undefined),-8.826
3,Cc1cc(N2CCC(Cc3ccccc3)CC2)nc(-c2ccncc2)n1,82.9
4,CN(Cc1cc2cc(F)ccc2[nH]1)C(=O)C1CC(=O)N(C(C)(C)C)C1 (centres undefined),23.39
5,CS(=O)(=O)NCc1ncn2c1CN(C(=O)C1CCCO1)CCC2 (centres undefined),5.323
6,CC(C)(C)c1nc(CN(CCO)Cc2cc(Br)ccc2F)no1,21.92
7,Cc1cc(C)nc(N2Cc3cnn(Cc4ccc(F)cc4)c3C2)n1,1.875
8,COc1cccc(-c2cc(C(=O)N3N=C(C)CC3(O)C(F)(F)F)[nH]n2)c1 (centres undefined),58.69
9,COC(=O)[C@H](CC(C)C)NC(=O)c1snnc1-c1ccc(OC)cc1,25.36
10,CNC(=O)Cn1c(-c2ccco2)nn(-c2ccccc2OC)c1=O,-0.5787
11,CN(C(=O)C1(C#N)CCCCC1)c1nccs1,17.67
12,Cc1cccc(CNC(=O)CC2CCN(C(=O)C(C)C)CC2)n1,-31.48
13,Cc1nc(CNCC2CCCN2c2cccnn2)oc1C (centres undefined),5.973
14,CCN(CC)c1ccc(NS(=O)(=O)c2cnn(C)c2)cn1,9.807
15,CCCc1ccc(N2CCN(Cc3nc4ccccc4n3C)CC2)cc1,-0.4475
16,Cc1nnc(N2CC[C@H]3C[C@@H](C(=O)NC4CCCC4)O[C@H]3C2)s1.O=C(O)C(F)(F)F,-17.08
17,Cc1ccc(CN2CCN(CC(=O)Nc3ccc4nsnc4c3)CC2)o1,54.44
18,CC(C)Nc1ncnc2c1CCN(C(=O)c1ccncc1F)CC2.O=C(O)C(F)(F)F,-9.598
19,COc1ccc(S(=O)(=O)N2CCOC(C)(C(N)=O)C2)cc1 (centres undefined),55.81
20,COc1cccc(CN2CCN(c3noc(C(C)C)n3)CC2)c1F,42.13
21,NCc1cn(-c2ccccc2C(=O)NCc2ccccc2Cl)cn1,-8.218
22,CCn1cnnc1C1CCN(C(=O)c2cccc(C)c2C)CC1,-30.53
23,COc1ncccc1CN1Cc2nccn2CC(CN2CCCC2)C1 (centres undefined),6.883

row,Structure (SMILES),Percent Effect [%]
1,CS(=O)(=O)N1CCN(C(=O)c2cc(-c3ccco3)cs2)CC1,10.89
2,CCOc1c(Cl)cccc1NCc1cc(C)on1,15.54
3,COc1ccc2c(c1)OCC(Cc1ccc(N)nc1C)C2 (centres undefined),38.23
4,O=C(CN1CCCC1Cn1cncn1)Nc1nccs1 (centres undefined),20.94
5,CCc1sc(-c2nnc(CNC(C)Cn3cccn3)o2)cc1C (centres undefined),50.91
6,COc1cccc2c1OCC(CNc1ccc(C)nn1)C2 (centres undefined),22.84
7,N#Cc1cn[nH]c1NCc1cc(Cl)cc(Cl)c1O,4.06
8,CC1Cc2ccccc2N1Cc1occc1C(=O)O (centres undefined),-3.286
9,Cc1cc(CNC(=O)N2CCOC(c3ccccc3Cl)C2)no1 (centres undefined),-0.6476
10,c1cc(N2CCOCC(Cc3ccc4[nH]ccc4c3)C2)ncn1 (centres undefined),9.694
11,COCCN1CCC2(CCN(Cc3ccc(OC)cc3)CC2)C1=O.O=C(O)C(F)(F)F,-13.5
12,O=C(NCCN1CCc2ccccc21)c1cc(-c2ccc(O)cc2)n[nH]1,53.46
13,CCN(CC(C)C#N)C(=O)CNc1ccc(C(N)=O)c(C)c1 (centres undefined),7.465
14,Fc1cccc(CN2CCC(c3noc(-c4ccccn4)n3)CC2)c1F,10.24
15,CN(c1ccc(CNc2ccc(Cl)cn2)cc1)S(C)(=O)=O,21.91
16,Cc1nc(NC2CCN(S(=O)(=O)c3ccccc3)CC2)[nH]c(=O)c1C,-2.855
17,COc1ccc(C(=O)N2CCOC(Cc3cccc(C(F)(F)F)c3)C2)o1 (centres undefined),107.3
18,CCc1ccc(C(=O)NCCNc2ncccn2)cc1,-25.5
19,CCc1ccc(C(=O)N2CCC(Nc3ccc(C)nn3)CC2)o1,29.19
20,Cn1nnc(NCc2ccc(-c3ccc(Br)cc3)o2)n1,60.92
21,COCC(=O)N1Cc2nc3c(C)c(-c4cccs4)nn3c(O)c2C1,3.993
22,CC(C)C[C@H](N)COc1cccc(F)c1Oc1ccccc1,5.347
23,Cl.O=C1NC2(CCNCC2)CC1c1ccccc1 (centres undefined),100.2

row,Structure (SMILES),Percent Effect [%]
1,COc1ccccc1Nc1nc2c(C)nn(C)c2c(=O)n1C,-35.16
2,O=C(c1cc(C2CCCC2)no1)N1CC(O)C1,18.4
3,COC(=O)c1cnc(C(=O)N(c2ccc(OC)c(F)c2)C(C)C)cn1,77.94
4,NC1(c2nc(-c3ccccc3)cc(=O)[nH]2)CCCC1,17.2
5,COc1ccc(OCc2cc(C(=O)N3CCSCC3)n[nH]2)c(Cl)c1,54.8
6,Cc1cccc(NC2CCN(C(=O)Nc3cn[nH]c3)CC2)n1,5.834
7,Cc1cc(CN2CCCC2c2noc(C3CC3)n2)c2ccccc2n1 (centres undefined),12.61
8,CO[C@@H]1CCN(c2nnc(C)s2)C[C@@H]1Cc1ccccc1.O=C(O)C(F)(F)F,33.57
9,Cc1ccc(-c2noc(C3CCN3C(=O)c3ccc(=O)[nH]n3)n2)s1 (centres undefined),58.13
10,COC(=O)c1sccc1S(=O)(=O)NCCc1ccoc1,39.87
11,O=C(Nc1cncc(Br)c1O)c1ccon1,105.3
12,COc1cccc(CNCC2CN(C)CCO2)c1 (centres undefined),10.27
13,O=C1CC(c2ccsc2)c2sc(C(=O)O)c(-c3ccc(F)cc3)c2N1 (centres undefined),105.2
14,CCOc1cccc2c1OCC(C(=O)NS(=O)(=O)c1cccs1)=C2,19.94
15,Cc1nc(C)c(C(C)NCc2c(C(C)C)nn(C)c2N(C)C)s1 (centres undefined),21.22
16,O=c1n(Cc2ccc(F)cc2)nc2ncccn12,-16.62
17,CCC(C)NC(=O)c1snnc1-c1ccc(OC)cc1 (centres undefined),21.58
18,Cn1cc(S(=O)(=O)NCC(C)(O)c2ccsc2)cn1 (centres undefined),-58.46
19,Cc1nn(CCNc2ncnc3c2NC(=O)CN3)c(C)c1Cl,45.57
20,CCC1CCCCN1C(=O)Cn1nc(-c2ccc(C)o2)cc(N)c1=O (centres undefined),-6.265
21,CN(C)C(=O)C1CN(Cc2ccc(C#N)cc2)c2ccccc2O1 (centres undefined),104.5
22,Cc1nonc1OCCNC(=O)COc1ccc(Cl)cc1Cl,17.56
23,Cn1cccc1C(O)CNC(=O)COc1ccccc1F (centres undefined),31.15

# — ChEMBL document CHEMBL3988442, “University of Dundee, Small-Polar-MMV Screening Library” (2021)
